Source: the supplement of paper PMC9794691
± gives the standard deviation of the averaged measurements.

Columns and labels:
Test in all cases: area under confluence curve of osimertinib + compound combination regimen (DTP regrowth); compare to osimertinib-only DTP control AUC of the same experiment (AUC (confluence x time, arbitrary))
[1] = tested on: H1975
Procedure, shortened: (§1)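 The area under the IncuCyte confluence–time curve, calculated in Prism and taken as the median of triplicates where available, is the value reported. It was measured in EGFR-mutant NSCLC lines that received the EGFR inhibitor either alone, followed by a test compound, or together with a fixed-dose test compound until the persister stage (10–21 days) and then drug-free medium. Medium was refreshed every 3–4 days until the inhibitor-only wells were confluent again.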

[2] = tested on: HCC2279
Procedure, shortened: as §1

[3] = tested on: HCC2935
Procedure, shortened: as §1

[4] = tested on: HCC4006
Procedure, shortened: as §1

[5] = tested on: HCC827
Procedure, shortened: as §1

[6] = tested on: II-18
Procedure, shortened: as §1

[7] = tested on: PC9
Procedure, shortened: as §1

Cc1nc(Nc2ncc(C(=O)Nc3c(C)cccc3Cl)s2)cc(N2CCN(CCO)CC2)n1 [Dasatinib] + C=CC(=O)Nc1cc(Nc2nccc(-c3cn(C)c4ccccc34)n2)c(OC)cc1N(C)CCN(C)C [osimertinib]
area under confluence curve ([1]; test compound dose 100 nM, dosing schedule: upfront, osimertinib-only DTP control AUC in same experiment: 18969, DMSO control AUC in same experiment: 14522): 1440
area under confluence curve ([2]; test compound dose 100 nM, dosing schedule: upfront, osimertinib-only DTP control AUC in same experiment: 43517, DMSO control AUC in same experiment: 29252): 15300
area under confluence curve ([3]; test compound dose 100 nM, dosing schedule: upfront, osimertinib-only DTP control AUC in same experiment: 10360, DMSO control AUC in same experiment: 13875): 3810
area under confluence curve ([4]; test compound dose 100 nM, dosing schedule: upfront, osimertinib-only DTP control AUC in same experiment: 21234, DMSO control AUC in same experiment: 16638): 4610
area under confluence curve ([5]; test compound dose 100 nM, dosing schedule: upfront, osimertinib-only DTP control AUC in same experiment: 39553, DMSO control AUC in same experiment: 30859): 3890
area under confluence curve ([6]; test compound dose 30 nM, dosing schedule: upfront, osimertinib-only DTP control AUC in same experiment: 13359, DMSO control AUC in same experiment: 11408): 2420

O=C(NC[C@H](O)CN1CCc2ccccc2C1)c1ccnc(NC2CCC2)c1 + C=CC(=O)Nc1cc(Nc2nccc(-c3cn(C)c4ccccc34)n2)c(OC)cc1N(C)CCN(C)C [osimertinib]
area under confluence curve ([1]; test compound dose 300 nM, dosing schedule: sequential, osimertinib-only DTP control AUC in same experiment: 15943, DMSO control AUC in same experiment: 20657): 14900
area under confluence curve ([1]; test compound dose 300 nM, dosing schedule: upfront, osimertinib-only DTP control AUC in same experiment: 27804, DMSO control AUC in same experiment: 20657): 25700
area under confluence curve ([2]; test compound dose 300 nM, dosing schedule: sequential, osimertinib-only DTP control AUC in same experiment: 15997, DMSO control AUC in same experiment: 40085): 8560
area under confluence curve ([2]; test compound dose 300 nM, dosing schedule: upfront, osimertinib-only DTP control AUC in same experiment: 28057, DMSO control AUC in same experiment: 40085): 8330
area under confluence curve ([3]; test compound dose 300 nM, dosing schedule: sequential, osimertinib-only DTP control AUC in same experiment: 7139, DMSO control AUC in same experiment: 15413): 8090
area under confluence curve ([3]; test compound dose 300 nM, dosing schedule: upfront, osimertinib-only DTP control AUC in same experiment: 19044, DMSO control AUC in same experiment: 15413): 16100
area under confluence curve ([4]; test compound dose 300 nM, dosing schedule: sequential, osimertinib-only DTP control AUC in same experiment: 14882, DMSO control AUC in same experiment: 10921): 9080
area under confluence curve ([4]; test compound dose 300 nM, dosing schedule: upfront, osimertinib-only DTP control AUC in same experiment: 18913, DMSO control AUC in same experiment: 10921): 6670
area under confluence curve ([5]; test compound dose 300 nM, dosing schedule: sequential, osimertinib-only DTP control AUC in same experiment: 5666, DMSO control AUC in same experiment: 43928): 5240
area under confluence curve ([5]; test compound dose 300 nM, dosing schedule: upfront, osimertinib-only DTP control AUC in same experiment: 19044, DMSO control AUC in same experiment: 43928): 24000
area under confluence curve ([6]; test compound dose 300 nM, dosing schedule: sequential, osimertinib-only DTP control AUC in same experiment: 21122, DMSO control AUC in same experiment: 7080): 18800
area under confluence curve ([6]; test compound dose 300 nM, dosing schedule: upfront, osimertinib-only DTP control AUC in same experiment: 22894, DMSO control AUC in same experiment: 7080): 6900
area under confluence curve ([7]; test compound dose 100 nM, dosing schedule: sequential, osimertinib-only DTP control AUC in same experiment: 12891, DMSO control AUC in same experiment: 44384): 979
area under confluence curve ([7]; test compound dose 100 nM, dosing schedule: upfront, osimertinib-only DTP control AUC in same experiment: 16570, DMSO control AUC in same experiment: 44384): 3800

CS(=O)(=O)N1CCN(Cc2cc3nc(-c4cccc5[nH]ncc45)nc(N4CCOCC4)c3s2)CC1 + C=CC(=O)Nc1cc(Nc2nccc(-c3cn(C)c4ccccc34)n2)c(OC)cc1N(C)CCN(C)C [osimertinib]
area under confluence curve ([7]; test compound dose 1000 nM, dosing schedule: sequential, osimertinib-only DTP control AUC in same experiment: 1963, DMSO control AUC in same experiment: 30580): 1580 ± 160
area under confluence curve ([7]; test compound dose 1000 nM, dosing schedule: upfront, osimertinib-only DTP control AUC in same experiment: 8618, DMSO control AUC in same experiment: 30580): 4540 ± 320

CN(C)CCCOc1ccc(-c2ccc3ncc4c(c3c2)n(C2CCOCC2)c(=O)n4C)cn1 + C=CC(=O)Nc1cc(Nc2nccc(-c3cn(C)c4ccccc34)n2)c(OC)cc1N(C)CCN(C)C [osimertinib]
area under confluence curve ([1]; test compound dose 300 nM, dosing schedule: sequential, osimertinib-only DTP control AUC in same experiment: 19301, DMSO control AUC in same experiment: 26223): 3330
area under confluence curve ([1]; test compound dose 300 nM, dosing schedule: upfront, osimertinib-only DTP control AUC in same experiment: 23997, DMSO control AUC in same experiment: 26223): 18100
area under confluence curve ([2]; test compound dose 300 nM, dosing schedule: sequential, osimertinib-only DTP control AUC in same experiment: 26096, DMSO control AUC in same experiment: 14404): 24700
area under confluence curve ([2]; test compound dose 300 nM, dosing schedule: upfront, osimertinib-only DTP control AUC in same experiment: 33120, DMSO control AUC in same experiment: 14404): 33900
area under confluence curve ([3]; test compound dose 300 nM, dosing schedule: sequential, osimertinib-only DTP control AUC in same experiment: 22314, DMSO control AUC in same experiment: 19215): 22300
area under confluence curve ([3]; test compound dose 300 nM, dosing schedule: upfront, osimertinib-only DTP control AUC in same experiment: 29846, DMSO control AUC in same experiment: 19215): 30600
area under confluence curve ([4]; test compound dose 300 nM, dosing schedule: sequential, osimertinib-only DTP control AUC in same experiment: 12791, DMSO control AUC in same experiment: 18415): 12000
area under confluence curve ([4]; test compound dose 300 nM, dosing schedule: upfront, osimertinib-only DTP control AUC in same experiment: 17269, DMSO control AUC in same experiment: 18415): 16000
area under confluence curve ([5]; test compound dose 300 nM, dosing schedule: sequential, osimertinib-only DTP control AUC in same experiment: 15330, DMSO control AUC in same experiment: 21320): 12300
area under confluence curve ([5]; test compound dose 300 nM, dosing schedule: upfront, osimertinib-only DTP control AUC in same experiment: 20798, DMSO control AUC in same experiment: 21320): 17400
area under confluence curve ([6]; test compound dose 300 nM, dosing schedule: sequential, osimertinib-only DTP control AUC in same experiment: 8624, DMSO control AUC in same experiment: 11834): 9720
area under confluence curve ([6]; test compound dose 300 nM, dosing schedule: upfront, osimertinib-only DTP control AUC in same experiment: 10856, DMSO control AUC in same experiment: 11834): 10600
area under confluence curve ([7]; test compound dose 300 nM, dosing schedule: sequential, osimertinib-only DTP control AUC in same experiment: 7760, DMSO control AUC in same experiment: 29563): 4600
area under confluence curve ([7]; test compound dose 300 nM, dosing schedule: sequential, osimertinib-only DTP control AUC in same experiment: 15001, DMSO control AUC in same experiment: 22064): 14800
area under confluence curve ([7]; test compound dose 300 nM, dosing schedule: sequential, osimertinib-only DTP control AUC in same experiment: 15044, DMSO control AUC in same experiment: 30604): 3980
area under confluence curve ([7]; test compound dose 300 nM, dosing schedule: upfront, osimertinib-only DTP control AUC in same experiment: 11798, DMSO control AUC in same experiment: 29563): 5590
area under confluence curve ([7]; test compound dose 300 nM, dosing schedule: upfront, osimertinib-only DTP control AUC in same experiment: 20672, DMSO control AUC in same experiment: 30604): 5990
area under confluence curve ([7]; test compound dose 300 nM, dosing schedule: upfront, osimertinib-only DTP control AUC in same experiment: 24924, DMSO control AUC in same experiment: 22064): 22400
